# According to paper PMC4336329 (PLoS ONE, 2015):
# In all, about 310,000 compounds went through this assay and about 14,000 (4.5%) showed an effect of 50% or more. The effect is printed as a negative number. Many of the other results were omitted from the sample, so strong results are more common in it than they were.
# Biological target: human ether-à-go-go-related gene (hERG) potassium channel (human, UniProt Q12809)
# Assay: primary screen, population patch clamp on CHO cells stably expressing hERG; higher = less effect of the substance
# 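Note: peak tail current of the secondary pulse compared with the same well before compound.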
# Chain of human ether-à-go-go-related gene (hERG) potassium channel (Q12809 whole entry, looked up): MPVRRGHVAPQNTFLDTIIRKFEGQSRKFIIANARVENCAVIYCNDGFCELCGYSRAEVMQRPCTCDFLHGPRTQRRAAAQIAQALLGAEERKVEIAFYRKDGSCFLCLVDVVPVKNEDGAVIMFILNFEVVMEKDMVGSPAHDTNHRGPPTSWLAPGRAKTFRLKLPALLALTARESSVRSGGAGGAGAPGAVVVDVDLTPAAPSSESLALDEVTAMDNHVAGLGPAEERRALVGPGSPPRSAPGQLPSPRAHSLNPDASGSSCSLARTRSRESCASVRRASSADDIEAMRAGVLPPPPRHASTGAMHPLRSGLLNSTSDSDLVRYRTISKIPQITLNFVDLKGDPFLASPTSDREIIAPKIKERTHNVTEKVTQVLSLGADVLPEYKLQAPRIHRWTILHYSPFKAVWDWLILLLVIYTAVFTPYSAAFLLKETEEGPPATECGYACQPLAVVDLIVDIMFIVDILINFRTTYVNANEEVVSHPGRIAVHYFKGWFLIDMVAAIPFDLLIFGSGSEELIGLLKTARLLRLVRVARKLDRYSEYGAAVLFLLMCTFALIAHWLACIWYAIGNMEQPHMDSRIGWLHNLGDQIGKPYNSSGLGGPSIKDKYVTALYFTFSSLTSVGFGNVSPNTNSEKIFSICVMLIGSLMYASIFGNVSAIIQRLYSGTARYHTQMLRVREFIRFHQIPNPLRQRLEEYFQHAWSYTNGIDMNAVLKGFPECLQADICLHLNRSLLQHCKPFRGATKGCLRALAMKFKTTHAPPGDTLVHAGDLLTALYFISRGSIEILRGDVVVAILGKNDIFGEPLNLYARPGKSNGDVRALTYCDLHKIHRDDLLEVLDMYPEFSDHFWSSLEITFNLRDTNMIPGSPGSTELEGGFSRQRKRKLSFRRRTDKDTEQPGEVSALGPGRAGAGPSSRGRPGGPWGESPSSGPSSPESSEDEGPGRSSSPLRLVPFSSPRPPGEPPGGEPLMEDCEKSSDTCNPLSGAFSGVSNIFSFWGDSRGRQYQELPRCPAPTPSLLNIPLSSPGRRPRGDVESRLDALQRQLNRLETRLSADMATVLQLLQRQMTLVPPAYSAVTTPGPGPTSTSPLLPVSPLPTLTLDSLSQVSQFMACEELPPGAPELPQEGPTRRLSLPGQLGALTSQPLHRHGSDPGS
row,SMILES,"hERG current change (%, negative = inhibition) at 10uM"
1,CCN(CC)CCNCC(O)(c1ccc(Cl)cc1)c1ccc(Cl)cc1,-82.4%
2,COc1cccc(CN2CCN(Cc3nc4c(s3)CCCC4)CC2CCO)c1 (centres unmarked),-48.5%
3,COc1ccccc1N(CC(=O)NCCSCc1ccc(Cl)cc1)S(C)(=O)=O,-0.283%
4,O=C(CSc1nc2c(oc3ccccc32)c(=O)n1CC1CCCO1)NCc1ccccc1 (centres unmarked),-15.8%
5,CN1C2C=C(N(C(=O)c3ccc(Cl)cc3)c3ccccc3)CC1CC2.Cl (centres unmarked),-74%
6,O=S1(=O)CCN(Cc2ccc(Cl)c(Cl)c2)CC1,6.46%
7,CC1=CN2C(=N)/C(=C/c3ccc(Sc4ccc(C)cc4)o3)C(=O)N=C2S1,10.1%
8,COc1ccc(OCC(=O)N2CCN(c3cccc(C(F)(F)F)c3)CC2)cc1,-42.6%
9,CN(CC(=O)Nc1cccc(F)c1)C(=O)c1ccccc1CCc1ccccc1,3.08%
10,COc1ccccc1N1CCN(S(=O)(=O)/C=C/c2ccccc2)CC1,-11.3%
11,O=C(CSc1nnc(-c2ccco2)n1Cc1ccccc1)c1ccc(F)cc1,-45.7%
12,Cc1ccc(C(=O)NCc2ccco2)c(C)c1,20.5%
13,O=C1OCCC1Sc1nc2cc(Cl)ccc2n1Cc1ccccc1 (centres unmarked),-63.9%
14,CN(CCNC(=O)C1CCC(=O)N(Cc2cccc(F)c2)C1)CCc1ccccc1 (centres unmarked),-46.3%
15,CCN(Cc1ccccc1)C(=O)c1cccc(S(=O)(=O)N2CCN(c3ccccc3)CC2)c1,-15.8%
16,Clc1ccc(C(c2ccccc2)N2CCN(c3ccccn3)CC2)cc1 (centres unmarked),-5.64%
17,COc1ccc(N2CC(C(=O)N/N=C/c3ccc([N+](=O)[O-])cc3)CC2=O)cc1 (centres unmarked),-59.5%
18,O=C(Cn1nnc2ccccc21)c1ccc(Cl)cc1,-4.9%
19,Cc1cc(O)c(C=O)c2c1C(=O)Oc1c(CO)c(O)c3c(c1O2)C(O)OC3=O (centres unmarked),0.355%
20,Cc1ccc(C)c(C(=O)COC(=O)c2cc(Cl)nc3ccccc23)c1,26.4%
21,O=c1cnc2ccccc2n1Cc1ccc(Br)cc1,0.175%
22,COc1cc(OC)cc(-c2cc3nc(C)c(CCC(=O)O)c(C)n3n2)c1,26%
23,CCOc1ccc(-c2cnc3ccccc3n2)cc1,14.3%

row,SMILES,"hERG current change (%, negative = inhibition) at 10uM"
1,O=C1CSC(c2ccc(Cl)cc2)N1C1CCCCC1 (centres unmarked),-14.4%
2,CC(C)CNC(=O)C(=O)NC1CCCC1,11.7%
3,NC(=O)CCN(C1CCCCC1)S(=O)(=O)c1cccc2nsnc12,10.5%
4,O=C(Nc1ccc2c(c1)OCO2)c1c(F)cccc1F,3.95%
5,CNCc1c(OCc2ccccc2)ccc2ccccc12.Cl,-34.1%
6,O=C(CSc1nc2c(sc3ccccc32)c(=O)n1CCCN1CCOCC1)NCC1CCCO1 (centres unmarked),-14.3%
7,Cl.NC(N)=NC(N)=Nc1ccc(SC(F)(F)F)cc1,-21.3%
8,O=C(/C=C/c1cccc([N+](=O)[O-])c1)NCCSCc1cccc(Cl)c1,-18.9%
9,O=C(CCCCn1c(=O)[nH]c2ccccc2c1=O)NC1CCN(Cc2ccccc2)CC1,-18.9%
10,COc1ccc(-c2ccc(C(=O)C3CC3)cc2)cc1,14.7%
11,Cc1ccc(OCC(O)CNCc2ccc(F)cc2)cc1 (centres unmarked),-40.5%
12,CCOc1ccc(NC(=O)CSc2nnc(C)n2Cc2ccccc2)cc1,-16.4%
13,CC(C)N(Cc1nccn1C)C(=O)c1cc(COc2ccc(-n3cncn3)cc2)on1,-51.5%
14,CC(=O)c1ccc(NC(=O)CNCc2cccs2)cc1.O=C(O)C(=O)O,-0.848%
15,O=NN(CCc1ccncc1)c1ccc(OCc2ccccc2)cc1,-65.2%
16,CC(C)(CN1CCN(Cc2ccccc2)CC1)NS(=O)(=O)c1ccccc1,-39.6%
17,CN(CCC#N)C(=O)COC(=O)c1ccccc1C(=O)c1ccc(Cl)c([N+](=O)[O-])c1,-0.749%
18,COCCCNCC1C(Oc2ccc(Cl)cc2)C(=O)N1c1ccccc1C (centres unmarked),-8.54%
19,CCc1ccccc1NC(=O)COc1ccc2oc(-c3ccc(OC)cc3)cc(=O)c2c1,5.29%
20,COc1cc(OC)cc(C(=O)N2CCC(C(=O)Nc3ccc4c(c3)OCCO4)CC2)c1,2.48%
21,CCOC(=O)c1ccc2c(c1)n(CCCS(=O)(=O)[O-])c(/C=C/c1ccc(Cl)cc1)[n+]2CC,-23.1%
22,Nc1nc(-c2ccco2)cs1,9.88%
23,CCOC(=O)CSc1nc2sc3c(c2c(=O)n1-c1ccc(OCC)cc1)CCN(C)C3,-53.9%

row,SMILES,"hERG current change (%, negative = inhibition) at 10uM"
1,O=C(c1ccccc1)N1CCN(CC(O)COc2ccc(Br)cc2)CC1 (centres unmarked),-64.9%
2,Cc1ccc(NC(=O)C2Cc3ccccc3C(=O)O2)cc1 (centres unmarked),13%
3,COc1ccccc1N1CCN(Cc2ccc3c(c2)OCO3)CC1,-20.1%
4,CCCC(NC(=O)COc1cc2c(c3oc(=O)cc(C)c13)CCC(C)(C)O2)C(=O)O (centres unmarked),18.4%
5,CC(C)n1c(NCc2cccs2)nc2ccccc21,-12.6%
6,CCN1CCN(Cc2ccc(NC(=O)Nc3ccc(OC)cc3)cc2)CC1,-7.9%
7,Cc1ccc(C(=O)OCc2nnc(-c3ccccc3)o2)s1,-7.37%
8,O=C(Oc1cccc(-c2cnc3ccccc3n2)c1)c1ccco1,-5.02%
9,O=C(NCc1cccs1)c1cc(S(=O)(=O)N2CCCCC2)ccc1Cl,5.07%
10,Cc1ccc2c(c1)C1CN(C)CCC1N2C(=S)NC(=O)c1ccc(Br)cc1 (centres unmarked),-67.1%
11,OC1CCCN(CC(O)COc2ccc(-c3ccccc3)cc2)C1 (centres unmarked),-52.9%
12,CCCn1c(=O)c(C(=O)c2ccccc2)nc2ccccc21,-27.4%
13,COc1ccccc1/C=C/C=N/n1c(-c2ccc(F)cc2)n[nH]c1=S,6.25%
14,CC(C)CCN1CCN(CCCc2ccccc2)CC1CCO (centres unmarked),-46.6%
15,Cc1ccc(C(=O)N/C(=C/c2ccc(-c3cc(C(F)(F)F)ccc3Cl)o2)C(=O)NCc2cccnc2)cc1,-1.72%
16,Cc1nccn1CCCNC(=O)CC1C(=O)NCCN1Cc1ccccc1C(F)(F)F (centres unmarked),9.64%
17,Cc1ccc2c(c1)C1CN(C)CCC1N2C(=S)Nc1ccc(OC(F)F)cc1 (centres unmarked),-55.1%
18,CCOC(=O)C1(CCOc2ccccc2)CCN(Cc2ccc(O)cc2)CC1,-85.1%
19,COCC(=O)N1CCC(Oc2ccc(C(=O)NCCCC3CCCC3)cc2)CC1,-71.5%
20,O=C(CSc1nc2ccccc2c(=O)[nH]1)Nc1ccccc1C(F)(F)F,-2.68%
21,COc1ccc(C)cc1NC(=O)CCN1CCN(c2ccccc2)CC1,-10.3%
22,COC(=O)C(NC(=O)c1ccco1)(Nc1nc(C2CC2)cs1)C(F)(F)F (centres unmarked),11.7%
23,CCN(CC(=O)Nc1c(C(=O)OC)[nH]c2ccccc12)c1ccc2c(c1)OCO2,-17.4%

row,SMILES,"hERG current change (%, negative = inhibition) at 10uM"
1,O=C(c1cccs1)N1CCN=C1SCc1ccccc1,7.77%
2,CC(=O)Nc1ccc(S(=O)(=O)N(C)Cc2ccccc2)cc1,-12.7%
3,O=C(O)c1cc(N/N=C/c2c[nH]c3ccccc23)ccc1Cl,10.3%
4,Cc1ccccc1NC(=O)CN1C(=O)NC(C)(CCc2ccccc2)C1=O (centres unmarked),22.2%
5,C=CCNC(=O)c1ccc2c3n(nc2c1)-c1ccc(C)cc1CO3,-24.6%
6,CC1CCN(CCOCCSc2ccc(Cl)cc2)CC1.O=C(O)C(=O)O,-72.1%
7,O=[N+]([O-])C(=C1Nc2ccccc2N1)/C(Cl)=C(/Cl)Br,19.8%
8,Nc1cc(N)nc(SCC(=O)NCc2ccco2)n1,9.13%
9,Cc1ccc(CNC(=O)CN2CCN(c3ccc(F)cc3)CC2)cc1,-50.8%
10,O=C1CNC(=S)N1C(CO)c1ccccc1 (centres unmarked),22.2%
11,CCOc1ccc(/C=N/OCC(=O)NCc2cccs2)cc1,-11.6%
12,Cc1cccc(OCC(O)Cn2c(NCc3cccnc3)nc3c2c(=O)[nH]c(=O)n3C)c1 (centres unmarked),-9.46%
13,CC(C)N(Cc1cc2ccccc2[nH]c1=O)C(=O)c1cccc([N+](=O)[O-])c1,-13.4%
14,COc1ccccc1/C=C(/C#N)C(=O)O,18.5%
15,O=C(c1cn(-c2ccccc2)nc1-c1ccc(F)cc1)N1CCCCC1,-10.6%
16,Cl.O=C(CCN1CCN(c2ccccc2F)CC1)c1ccc(Br)cc1,-84.5%
17,Cl.c1ccc(CN2CCC3(CCCc4ccccc43)CC2)cc1,-69.6%
18,Cc1ccccc1CC1(CO)CCCN(C(=O)c2cccc(Cl)c2)C1 (centres unmarked),1.01%
19,CC(=O)N1CCN(c2ccc(NC(=O)c3ccc(OCc4ccccc4)cc3)cc2)CC1,16.7%
20,CN(C)C(=O)c1cc2cc([N+](=O)[O-])ccc2s1,-38.9%
21,O=C(c1ccc2nc(N3CCOCC3)sc2c1)N1CCN(C(=O)c2ccco2)CC1,-47.4%
22,CCN(CC)CCNC(=O)c1ccc(Sc2ccc(Cl)cc2)c(NC(C)=O)c1,-61.7%
23,CCOc1ccc(N2CC(C(=O)Nc3ccccc3C(=O)NC3CC3)CC2=O)cc1 (centres unmarked),-76.7%
